8 compounds from PubChem BioAssay (NCI) can be followed below.

The panel holds about 83,000 compounds, 20% with a hit somewhere; the sample as a whole holds those more often.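 48-hour exposure, single concentration, 96-well plates; percent growth endpoint where 0 means no net growth. Active: below 10.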 A number with no mark means an inactive call. Activity calls are given as the source filed them.

Some test systems named below: NCI-H23 lung; NCI-H226 lung; NCI-H322M lung; HOP-62 NSCLC; NCI-H460 lung; HOP-92 NSCLC; NCI-H522 lung; A549/ATCC NSCLC; 786-0 renal; COLO 205 colon; DU-145 prostate; K-562 leukemia; MALME-3M melanoma; MDA-MB-231 breast; RXF 393 renal; SF-268 CNS; SF-295 CNS; SF-539 CNS; UACC-257 melanoma; M14 melanoma.
Test in all cases: NCI-60 one-dose screen, 48 h (100 = growth as untreated, 0 = no growth, -100 = all killed)
Common to all, as to conditions: 10 µM unless noted

For the compound `O=C1C(Cl)=C(Nc2ccccc2)C(=O)C(Cl)=C1Nc1ccccc1`, the growth in the experiment with NCI-H23 lung was 106%; in the experiment with NCI-H226 lung, 103%; in the experiment with NCI-H322M lung, 120%; with HOP-62 NSCLC, 113%; in the experiment on NCI-H460 lung, 112%; in the experiment with HOP-92 NSCLC it was 101%. Also, the growth was 112% in the experiment with NCI-H522 lung; 109% with A549/ATCC NSCLC; 109% in the experiment on 786-0 renal; 109% in the experiment with COLO 205 colon; 121% in the experiment on DU-145 prostate; 103% in the experiment on K-562 leukemia. Also, the growth is 119% in the experiment with MALME-3M melanoma; 121% in the experiment with MDA-MB-231 breast; 116% in the experiment with RXF 393 renal; 105% in the experiment with SF-268 CNS; 114% with SF-295 CNS; 106% in the experiment with SF-539 CNS. The growth in the experiment with UACC-257 melanoma is 107%; with M14 melanoma, 113%.

In the case of `C=C(C)[C@@H]1C/C=C(\COC(=O)[C@H](OC(C)=O)C(NC(=O)c2ccccc2)c2ccccc2)CC[C@H]2O[C@]2(C)CC/C=C(\C)CC1` (stereo not given in full), the growth in the experiment with NCI-H23 lung was 73.7% [5 µM]; in the experiment with NCI-H226 lung it was 81% [5 µM]; with NCI-H322M lung, 71.6% [5 µM]; in the experiment on HOP-62 NSCLC it was 75.3% [5 µM]; in the experiment on NCI-H460 lung, 64.2% [5 µM]; in the experiment with HOP-92 NSCLC, 13.3% [5 µM]. Moreover, the growth in the experiment on NCI-H522 lung is 57.3% [5 µM]; with A549/ATCC NSCLC, 73.1% [5 µM]; in the experiment with 786-0 renal, 65.7% [5 µM]; with COLO 205 colon, 92% [5 µM]; with DU-145 prostate it was 86.6% [5 µM]; in the experiment with K-562 leukemia it was 14.7% [5 µM]. In addition, the growth in the experiment with MALME-3M melanoma was 86.3% [5 µM]; with MDA-MB-231 breast, 65.2% [5 µM]; in the experiment with RXF 393 renal, 107% [5 µM]; in the experiment on SF-268 CNS it was 78.9% [5 µM]; in the experiment with SF-295 CNS it was 73.7% [5 µM]; in the experiment with SF-539 CNS, 81.1% [5 µM]. The growth with UACC-257 melanoma was 97.5% [5 µM]; in the experiment with M14 melanoma, 34.3% [5 µM].

Take `O=C(NCCNc1nccc(-c2c(-c3cccc(O)c3)nc3sccn23)n1)c1ccccc1`: the growth in the experiment on NCI-H23 lung was 82.6%; in the experiment on NCI-H226 lung, 54.5%; in the experiment with NCI-H322M lung it was 101%; in the experiment on HOP-62 NSCLC, 119%; in the experiment on NCI-H460 lung it was 42.4%; in the experiment with HOP-92 NSCLC it was 58.6%. Besides, the growth in the experiment with NCI-H522 lung was 72.7%; with A549/ATCC NSCLC, 56.3%; in the experiment on 786-0 renal, 66.5%; in the experiment on COLO 205 colon, 48.5%; with DU-145 prostate, 90.4%; in the experiment on K-562 leukemia, 62.7%. In addition, the growth in the experiment with MALME-3M melanoma was 9.31% (active); with MDA-MB-231 breast, 80%; in the experiment with RXF 393 renal it was 62.6%; in the experiment on SF-268 CNS, 80.7%; in the experiment with SF-295 CNS, 67.4%; in the experiment on SF-539 CNS, 73.2%. For the same compound, the growth in the experiment on UACC-257 melanoma was 11.3%; with M14 melanoma, 15.3%.

As to `Cc1nssc1=S`, the growth in the experiment with NCI-H23 lung is 91.5%; with NCI-H226 lung, 99.6%; in the experiment on NCI-H322M lung it was 85.2%; in the experiment on HOP-62 NSCLC, 107%; with NCI-H460 lung, 109%; in the experiment on HOP-92 NSCLC, 59.9%. Also, the growth in the experiment on NCI-H522 lung is 82.6%; with A549/ATCC NSCLC, 111%; in the experiment on 786-0 renal, 95.3%; with COLO 205 colon, 91.2%; in the experiment with DU-145 prostate, 113%; in the experiment on K-562 leukemia it was 93.8%. The growth in the experiment on MALME-3M melanoma was 102%; in the experiment on MDA-MB-231 breast, 112%; with RXF 393 renal it was 113%; in the experiment on SF-268 CNS, 106%; in the experiment on SF-295 CNS, 99.7%; with SF-539 CNS, 101%. For the same compound, the results for the growth in the experiment with UACC-257 melanoma and with M14 melanoma were 102% and 88.2%, respectively.

`O=C(Nc1cccc(-n2ccc3c(NC(=O)c4ccccc4)nccc32)c1)c1cc(N2CCOCC2)cc(C(F)(F)F)c1`: the growth with NCI-H23 lung was 19.8%; with NCI-H226 lung, 28.7%; in the experiment on NCI-H322M lung, 30.8%; in the experiment on HOP-62 NSCLC it was 36.6%; in the experiment with NCI-H460 lung, -11% (active); with HOP-92 NSCLC it was 29.3%. Also, the growth is -47.5% (active) with NCI-H522 lung; -8.84% (active) in the experiment on A549/ATCC NSCLC; -31.6% (active) in the experiment on 786-0 renal; -51.4% (active) in the experiment with COLO 205 colon; -20.2% (active) in the experiment on DU-145 prostate; 4.28% (active) in the experiment with K-562 leukemia. Besides, the growth with MALME-3M melanoma is 32%; in the experiment on MDA-MB-231 breast, -16.6% (active); in the experiment with RXF 393 renal, -67.3% (active); with SF-268 CNS, 8.26% (active); with SF-295 CNS, -24.4% (active); in the experiment with SF-539 CNS it was -23.2% (active). The growth is 32% in the experiment with UACC-257 melanoma and 9.34% (active) in the experiment with M14 melanoma.

In the case of `COc1ccc(Cn2cc(COc3ccc4c5ccnc(C)c5n(CCCc5ccccc5)c4c3)nn2)cc1`, the growth is 85.6% in the experiment on NCI-H23 lung; 99.4% in the experiment with NCI-H226 lung; 79.5% in the experiment with NCI-H322M lung; 90.7% in the experiment on HOP-62 NSCLC; 62.6% with NCI-H460 lung; 83.3% with HOP-92 NSCLC. Besides, the growth was 64.4% in the experiment on NCI-H522 lung; 75.3% in the experiment on A549/ATCC NSCLC; 80.4% in the experiment with 786-0 renal; 69.2% in the experiment with COLO 205 colon; 84.3% with DU-145 prostate; 63.2% in the experiment on K-562 leukemia. Also, the growth in the experiment on MALME-3M melanoma is 81.6%; in the experiment with MDA-MB-231 breast it was 65.6%; in the experiment with RXF 393 renal, 58.8%; with SF-268 CNS it was 76.6%; in the experiment on SF-295 CNS it was 92.3%; in the experiment with SF-539 CNS, 58.7%. Moreover, the results for the growth in the experiment with UACC-257 melanoma and in the experiment on M14 melanoma were 90.2% and 83.1%, respectively.

For `CO[C@H]1/C=C/C=C/C=C/C[C@H](OC(=O)[C@@H](C)NC(=O)C2CCCCC2)[C@H](C)[C@@H](O)/C(C)=C\CCC2=CC(=O)C=C(NC(=O)C1)C2=O`, the growth is -14.1% (active) in the experiment on NCI-H23 lung; -15% (active) with NCI-H226 lung; -2.45% (active) in the experiment on NCI-H322M lung; -35.6% (active) with HOP-62 NSCLC; 1.23% (active) in the experiment on NCI-H460 lung; -10.7% (active) in the experiment with HOP-92 NSCLC. The growth with NCI-H522 lung was -29.9% (active); in the experiment on A549/ATCC NSCLC, -5.23% (active); in the experiment with 786-0 renal, -5.57% (active); in the experiment with COLO 205 colon it was -26.6% (active); in the experiment on DU-145 prostate, -13.8% (active); in the experiment with K-562 leukemia it was 3.3% (active). Moreover, the growth was -7.99% (active) with MALME-3M melanoma; 5.38% (active) in the experiment on MDA-MB-231 breast; -40.2% (active) with RXF 393 renal; -7.66% (active) with SF-268 CNS; -33.5% (active) in the experiment on SF-295 CNS; -49.3% (active) in the experiment with SF-539 CNS. In addition, the growth in the experiment on UACC-257 melanoma is -18.9% (active); in the experiment on M14 melanoma, -40.3% (active).

As for `Clc1ccc2c(c1)nnn1c3ncccc3c(Br)c21`, the growth was 81.1% with NCI-H23 lung; 90.1% in the experiment on NCI-H226 lung; 88.5% in the experiment with NCI-H322M lung; 63.7% with HOP-62 NSCLC; 78.6% with NCI-H460 lung; 42.9% in the experiment with HOP-92 NSCLC. The growth was 67.8% with NCI-H522 lung; 89.6% in the experiment on A549/ATCC NSCLC; 56.6% in the experiment with 786-0 renal; 88.9% with COLO 205 colon; 90.9% in the experiment on DU-145 prostate; 81.8% in the experiment with K-562 leukemia. Also, the growth in the experiment on MALME-3M melanoma was 81.8%; with MDA-MB-231 breast it was 63.9%; with RXF 393 renal it was 41.5%; with SF-268 CNS, 60.9%; in the experiment with SF-295 CNS, 61.9%; with SF-539 CNS, 61.9%. Further, the growth with UACC-257 melanoma was 101%; with M14 melanoma, 97.7%.
